Marburg entry inh – blocks Marburg virus binding to or entry into cells | Marburg virus pseudotyped entry inhibition, cell reporter | Potency, µM (doses to about 37.8 µM), for the others: at the top dose activity change, negative = inhibition, actives largely listed as inhibitors | 300,000 compounds, 1.8% hits; calls by dose curve; tested in HEK293 cells; note: potency is the fitted concentration of half-maximal effect; % is set by controls: 0 for no effect and ±100 for the full control effect
Shiga inhibitor – blocks Shiga toxin action in Vero cells. Vero cells, Shiga toxin protein synthesis inhibition reporter. inhibition, % at 38.7 µM. 290,000 compounds, 9.2% hits; in the data active = inhibition mostly above about 28%, no sharp cut-off; inactive = mostly below about 43%; note: 0% is about no effect
Pf growth 96h – P. falciparum growth inhibition at 96 hours; P. falciparum luciferase reporter growth, 96 h; Potency, µM (titrated, usually from 28.7 µM), for inactives: at the highest dose activity change, negative = inhibition, usual class: inhibitors; 320,000 compounds, 6.9% hits; AID 504834; note: potency is the fitted concentration of half-maximal effect; % is set by controls: 0 for no effect and ±100 for the full control effect
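Readout is luminescence from an integrated firefly luciferase in P. falciparum. Red cells, 2% hematocrit and 0.05% parasitemia final, were cultured with compound through two parasite generations (96 hours) at 37 C, 5% CO2.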
Pf growth 48h – inhibits P. falciparum growth in the first generation, 48 h. P. falciparum luciferase growth in erythrocytes, 48 h. Potency, µM (highest dose often 28.7 µM), without a hit: at the highest dose activity change, negative = inhibition, hits mostly inhibitors. 310,000 compounds, 5.9% hits. AID 504832; note: potency is the fitted concentration of half-maximal effect; % is set by controls: 0 for no effect and ±100 for the full control effect
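Luciferase-expressing parasites in RBCs, 2% Hct / 0.1% parasitemia final; RPMI 1640 + 0.5% Albumax; 37 C, 5% CO2, one generation; luminescence read-out, lower signal = inhibition.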
Lassa entry inh – blocks Lassa virus binding to or entry into cells | Lassa virus pseudotype entry inhibition, cell reporter | Potency, µM (highest dose often 37.9 µM), inactives show at the highest dose activity change, negative = inhibition, most hits filed as inhibitors | 300,000 compounds, 1.2% hits | AID 540256; calls by dose curve; tested in HEK293 cells; note: potency is the fitted concentration of half-maximal effect; % is set by controls: 0 for no effect and ±100 for the full control effect; nearly all actives have a fitted effect of over 50% in size
CHX counter – counter-screen hit for Shiga toxin inhibitors, cycloheximide. cell reporter, cycloheximide protein synthesis inhibition counterscreen. max response, %. 300,000 compounds, 12% hits; in the data active = max response mostly above about 13%, no sharp cut-off; inactive = mostly below about 14%; note: read at 38.3 µM for the half of the compounds with a filed dose; 0% is about no effect
Numbers without * were called inactive; [ ] = remark or other dose. Sampled rows, rich in hits. Any-hit rate of the full collection: about 19%. Unless noted, calls come from the whole dose curve; as a rule, active = well fitted inhibition curve with a large enough effect; inconclusive = small, poorly fitted or top-dose-only effect, or another doubt; inactive = no such curve, though single readings can be large or run the other way.

CC(=O)c1c(C)[nH]c(C(=O)OC2CCCCC2=O)c1C (stereo not drawn) was read as Marburg entry inh 7.6%, Shiga inhibitor 11.3, Pf growth 96h -12.3%, Pf growth 48h 7.2%, Lassa entry inh 21.9% and CHX counter 14.1.
COc1ccc(Nc2cc(C(=O)NCc3cccs3)c3ccccc3n2)cc1 was read as Marburg entry inh -0.7%[46.1 µM] and Lassa entry inh -3.5%[46.1 µM].
`O=S(=O)(c1cccs1)N1CCN(c2ncccn2)CC1` gave Marburg entry inh -3.3%, Shiga inhibitor 10.0, Pf growth 96h -7.2%, Pf growth 48h -16.1%, Lassa entry inh -19.5% and CHX counter -0.6.
CCOC(=O)C1(CC)NC(c2ccc(N(C)C)cc2)C2C(=O)N(C)C(=O)C21 (stereo not drawn) was read as Marburg entry inh 4.7%, Shiga inhibitor 15.2, Pf growth 96h -2.6%, Pf growth 48h -3.9%, Lassa entry inh -1.9% and CHX counter -5.3.
Screening CC1Cc2ccccc2N1C(=O)NC1CC(=O)N(c2ccc3c(c2)OCCO3)C1 (stereo not drawn) returned Marburg entry inh inconclusive, Shiga inhibitor -2.1, Pf growth 96h 23.7%, Pf growth 48h -4.3%, Lassa entry inh -7.2%[46.1 µM] and CHX counter -2.5.
CCC(Sc1nc2n[nH]c(C)c2c(=N)n1-c1cccc(Cl)c1)C(=O)NCCOC (stereo not drawn) was read as Marburg entry inh inconclusive, Shiga inhibitor -6.0, Pf growth 96h 0.0%, Pf growth 48h inconclusive, Lassa entry inh inconclusive and CHX counter -3.8.
Screening CN(C)/C=C/C(=O)c1ccc(Cl)s1 returned Marburg entry inh 0.3%[46.1 µM], Shiga inhibitor 35.1, Pf growth 96h inconclusive, Pf growth 48h 33.0%, Lassa entry inh 2.3%[46.1 µM] and CHX counter 16.0*.
`C=CCNC(=O)N1CCc2nc(-c3ccc(OC)cc3C)c3c(c2C1)CO[C@@H](c1ccccc1)C3` gave Marburg entry inh -42.2%[14.2 µM].
For CC1=CC(C)(C)N(S(=O)(=O)c2ccc(F)cc2)c2ccc(C)cc21 the results were Marburg entry inh inconclusive, Shiga inhibitor -5.3, Pf growth 96h 14.7µM*, Lassa entry inh -20.2% and CHX counter -1.8.
O=C(CNC(=O)c1ccccc1F)NCCOc1ccccc1Cl was read as Marburg entry inh 2.6%, Shiga inhibitor active, Pf growth 96h -7.2%, Pf growth 48h 20.4%, Lassa entry inh inconclusive and CHX counter 15.4*.
`N#Cc1cccc(NC(=S)Nc2ccccc2)c1` gave Marburg entry inh inconclusive, Shiga inhibitor -1.6, Pf growth 96h 63.5%, Pf growth 48h 33.4%, Lassa entry inh 2.6% and CHX counter -0.5.
For COc1ccc(CCN(C(=O)c2snc(C(N)=O)c2N)C(C(=O)NCC2CCCO2)c2ccc(F)cc2)cc1OC (stereo not drawn) the results were Marburg entry inh 2.8%[46.1 µM], Shiga inhibitor 1.2, Pf growth 96h -25.1%, Pf growth 48h inconclusive, Lassa entry inh -28.1% and CHX counter -6.1.
For O=c1c2[nH]c3ccccc3c2ncn1C1CCCCC1 the results were Marburg entry inh -16.4%[46.1 µM], Shiga inhibitor 47.3, Pf growth 96h 52.0%, Pf growth 48h 432.7%, Lassa entry inh -17.6% and CHX counter 25.9*.
`Cc1cc(=O)oc2cc(NC(=O)Cc3ccccc3)ccc12` gave Marburg entry inh inconclusive, Shiga inhibitor 45.0*, Pf growth 96h 22.8%, Pf growth 48h 44.7%, Lassa entry inh 20.9% and CHX counter 13.4.
`COc1cccc(C2C=C(Nc3ccccc3)C(=O)N2c2ccccc2)c1` (stereo not drawn) gave Marburg entry inh -5.9%, Shiga inhibitor 18.9*, Pf growth 96h -32.7%, Pf growth 48h inconclusive, Lassa entry inh -1.0% and CHX counter 27.1*.
For Cc1cccc(N2C(=O)CC(NNc3nc4ccccc4s3)C2=O)c1 (stereo not drawn) the results were Marburg entry inh 38.7%, Shiga inhibitor -2.2, Pf growth 96h 12.0%, Pf growth 48h -3.1%, Lassa entry inh 12.3% and CHX counter -2.4.

Screens as filed in PubChem BioAssay.
